Whole data set: some 33,000 sequences, median “normalized occupancy” near 0.075, cut for the highest 2% near 0.095. Shown is part of a subset that was picked to be rich in the highest values.
Target: MaxL homodimer (Homo sapiens, UniProt P61244 1-160)
Experiment: universal protein-binding microarray (PBM); PBS-based mixture, 10 nM His-tagged protein dimer, 2% milk, 200 ng/uL BSA, 50 ng/uL salmon testes DNA, 0.02% TX-100; detection with Alexa 488 anti-His antibody;; high values mean tight binding
Conditions: protein: recombinant; tags: C-terminal His-tag (pET21a); chain copies: 2; dsDNA, one strand shown
Summary of the method: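 Binding occupancy is a fluorescence intensity normalised to the intensity of the highest-ranked sequence word. Those intensities came from 8-mers on Agilent 4 x 44 K 'all 10-mer' universal arrays incubated with 10 nM His-tagged protein dimer. Bound protein was detected with 10 ng/μL fluorophore-conjugated anti-His antibody before scanning on a GenePix 4400A.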

Chain of MaxL homodimer (P61244 whole entry): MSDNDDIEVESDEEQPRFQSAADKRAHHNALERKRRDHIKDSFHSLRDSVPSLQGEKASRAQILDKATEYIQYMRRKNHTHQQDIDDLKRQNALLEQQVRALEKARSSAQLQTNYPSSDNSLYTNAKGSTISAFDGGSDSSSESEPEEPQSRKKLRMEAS

Sequence	binding signal
CCATGCGA	0.1 normalized occupancy
AATTCACA	0.0775 normalized occupancy
ACGCATGG	0.136 normalized occupancy
CACGCGCA	0.135 normalized occupancy
CCATGCAC	0.0969 normalized occupancy
GGCATGCA	0.109 normalized occupancy
CGTACACG	0.0971 normalized occupancy
TCATGTAA	0.0936 normalized occupancy
CATGTGAA	0.127 normalized occupancy
AAGTTCAG	0.0751 normalized occupancy
AACCATGT	0.0862 normalized occupancy
AAGCATTC	0.0773 normalized occupancy
ACGTGACT	0.0933 normalized occupancy
ACGGTAGA	0.0739 normalized occupancy
AGTCGCAA	0.0744 normalized occupancy
ATGTGTGA	0.102 normalized occupancy
TCTAGCCA	0.0723 normalized occupancy
AGACGTTC	0.0744 normalized occupancy
AATGCCTA	0.0747 normalized occupancy
ACGTGTGC	0.109 normalized occupancy
AAACGAGG	0.081 normalized occupancy
CACACGCA	0.0865 normalized occupancy
TGCGCCCA	0.0758 normalized occupancy
AACGAGGC	0.0809 normalized occupancy
CAAGTGTC	0.0772 normalized occupancy

Sequence	binding signal
GGATGTGA	0.0786 normalized occupancy
ACACATCC	0.0784 normalized occupancy
GGTGATCA	0.0835 normalized occupancy
AGCCATGG	0.0832 normalized occupancy
AATGCAGG	0.08 normalized occupancy
CATGCCAA	0.0927 normalized occupancy
CCGTGGAC	0.0739 normalized occupancy
TCTGTTAA	0.0739 normalized occupancy
AATGAGGG	0.0862 normalized occupancy
GATATAAA	0.0756 normalized occupancy
CACGTAGG	0.0797 normalized occupancy
GGGCTGTA	0.0762 normalized occupancy
CCCAGTTA	0.0735 normalized occupancy
GGGTGGTA	0.0821 normalized occupancy
GACGTGTA	0.0816 normalized occupancy
CGTATGAG	0.0785 normalized occupancy
AGGTGTCG	0.0793 normalized occupancy
CAACGTTA	0.0767 normalized occupancy
ACATCCGC	0.0795 normalized occupancy
ACCATGGG	0.0927 normalized occupancy
CGCATGCC	0.116 normalized occupancy
AACCACAC	0.0854 normalized occupancy
CGTTGAGC	0.0723 normalized occupancy
ATCGTGCC	0.08 normalized occupancy
AACTCTAC	0.0729 normalized occupancy

Sequence	binding signal
AGGACAAG	0.0738 normalized occupancy
ACGCGCGC	0.0821 normalized occupancy
AAACGCGG	0.0761 normalized occupancy
GATGGCAA	0.0752 normalized occupancy
AGTGCATC	0.0772 normalized occupancy
CGACATGA	0.0858 normalized occupancy
ACACATAT	0.0874 normalized occupancy
ACCACCTA	0.082 normalized occupancy
CAGGTCAG	0.0752 normalized occupancy
ATCACGTG	0.363 normalized occupancy
CCACCACG	0.0914 normalized occupancy
CACACATC	0.0888 normalized occupancy
ATTGGCGC	0.0745 normalized occupancy
GGCCAACC	0.0741 normalized occupancy
CAACAATC	0.0759 normalized occupancy
ACGCACAG	0.076 normalized occupancy
CCCATAAG	0.0856 normalized occupancy
TCTTATCA	0.0736 normalized occupancy
CGCATCCG	0.0736 normalized occupancy
CGCGCGTC	0.075 normalized occupancy
AGGCACAC	0.0801 normalized occupancy
AGGCACAT	0.098 normalized occupancy
GTGCACTA	0.0769 normalized occupancy
ACTATGCG	0.0817 normalized occupancy
AACGCGTT	0.0813 normalized occupancy

Sequence	binding signal
GAACACGA	0.0948 normalized occupancy
AAATATAC	0.0881 normalized occupancy
AACGATGA	0.0771 normalized occupancy
GATGATTA	0.0816 normalized occupancy
AACGCATA	0.0871 normalized occupancy
ATCATGGC	0.0863 normalized occupancy
AACGCGGA	0.0818 normalized occupancy
TAGTGGCA	0.0787 normalized occupancy
AAACAGCA	0.0759 normalized occupancy
ACATGGGT	0.1 normalized occupancy
AATATAAG	0.0817 normalized occupancy
CGCTCGAG	0.0757 normalized occupancy
TAACTGCA	0.0726 normalized occupancy
GTTTGGAA	0.0754 normalized occupancy
GACGCATA	0.0777 normalized occupancy
AGTAGTGG	0.0787 normalized occupancy
ACCGCTAC	0.0748 normalized occupancy
ACGCCTCC	0.0771 normalized occupancy
ACATCCCG	0.0795 normalized occupancy
TAGCGTGA	0.0905 normalized occupancy
CGCTTGTA	0.0739 normalized occupancy
ATGTGTGG	0.0891 normalized occupancy
GGGTGTTA	0.0779 normalized occupancy
AAAGCATC	0.0796 normalized occupancy
CTCACTTC	0.0734 normalized occupancy

Sequence	binding signal
GACATGTC	0.0872 normalized occupancy
GTAATAAA	0.076 normalized occupancy
AATCTAAC	0.0749 normalized occupancy
CACGAGGG	0.134 normalized occupancy
ACGGCGTG	0.0958 normalized occupancy
CTCCCGCC	0.0726 normalized occupancy
AGAACGAC	0.0774 normalized occupancy
GAACATGA	0.0904 normalized occupancy
ACCACGAT	0.0936 normalized occupancy
AGAGTGGG	0.0749 normalized occupancy
GACGTGGA	0.087 normalized occupancy
AGGAAAAC	0.075 normalized occupancy
ACGTGTCG	0.106 normalized occupancy
TCGTGAGA	0.0809 normalized occupancy
CGTGCTGC	0.09 normalized occupancy
AACGCTGC	0.0786 normalized occupancy
CGATTGGC	0.0736 normalized occupancy
AGGTGATA	0.0839 normalized occupancy
GGGCATGA	0.087 normalized occupancy
GCACACGA	0.0896 normalized occupancy
CACGTCCG	0.0797 normalized occupancy
CCATGAGA	0.0896 normalized occupancy
GTACGTTA	0.0781 normalized occupancy
CACATGCA	0.138 normalized occupancy
AGTTCTAC	0.0751 normalized occupancy

Sequence	binding signal
ATGACTTG	0.0818 normalized occupancy
GAGCACAA	0.0775 normalized occupancy
ACGCGTAG	0.0796 normalized occupancy
AGATGCCG	0.0739 normalized occupancy
ATGGTAGG	0.0818 normalized occupancy
AAGGTGGC	0.0758 normalized occupancy
CACGTGGG	0.707 normalized occupancy
ATGCCAAC	0.0785 normalized occupancy
CGCGTGCA	0.134 normalized occupancy
ATGATTGG	0.0808 normalized occupancy
TACGCATA	0.0842 normalized occupancy
TTCAAGAA	0.0738 normalized occupancy
CCGTACGC	0.072 normalized occupancy
GAACGTGA	0.0801 normalized occupancy
AAGCATGA	0.101 normalized occupancy
CATGTTGC	0.0999 normalized occupancy
GGCCCACA	0.0789 normalized occupancy
GAGCATGC	0.113 normalized occupancy
ACATGAAG	0.0842 normalized occupancy
ACGTGGCT	0.101 normalized occupancy
GCCCACGA	0.0823 normalized occupancy
ACGTGTGG	0.104 normalized occupancy
CCGTGAAG	0.0739 normalized occupancy
ATTGATAA	0.0774 normalized occupancy
CTGGCACA	0.0744 normalized occupancy

Sequence	binding signal
ACAGGTTG	0.0821 normalized occupancy
ATATGGCA	0.098 normalized occupancy
GCACGCCA	0.0859 normalized occupancy
AGCACGTC	0.081 normalized occupancy
CCACGTCG	0.086 normalized occupancy
ACCGTGTG	0.0873 normalized occupancy
GCCCACGC	0.0978 normalized occupancy
ATACGAGG	0.084 normalized occupancy
ACACATGA	0.107 normalized occupancy
AAATACAA	0.076 normalized occupancy
GCATGGAC	0.0979 normalized occupancy
AAATGTGT	0.0811 normalized occupancy
GCTTCTTA	0.0746 normalized occupancy
CTTCGCTA	0.0727 normalized occupancy
TTGAGAAA	0.0807 normalized occupancy
ATACGCAT	0.0968 normalized occupancy
ACGAGGCT	0.0805 normalized occupancy
ATACGCAG	0.0734 normalized occupancy
CGCAAGAG	0.0757 normalized occupancy
CCATGGTC	0.0849 normalized occupancy
AGTGTGAC	0.089 normalized occupancy
CCCATACG	0.0864 normalized occupancy
CTGCAGCA	0.0755 normalized occupancy
AGACGACA	0.0751 normalized occupancy
AAATGTAA	0.0834 normalized occupancy

Sequence	binding signal
ACAAATTG	0.0753 normalized occupancy
AACGTACT	0.0746 normalized occupancy
CGACAGCA	0.0797 normalized occupancy
AACCTCTA	0.0738 normalized occupancy
CGACATGC	0.0992 normalized occupancy
ACCGATAC	0.075 normalized occupancy
ACGTGCAA	0.098 normalized occupancy
AGAGATAA	0.0771 normalized occupancy
ACCACGCT	0.123 normalized occupancy
TCAATAGA	0.0745 normalized occupancy
AATACATG	0.0934 normalized occupancy
GATGCTAC	0.081 normalized occupancy
CGCATGCG	0.133 normalized occupancy
ATATGTGA	0.0878 normalized occupancy
AAGCATAC	0.0751 normalized occupancy
AGTCACAT	0.101 normalized occupancy
ACTCACAT	0.0886 normalized occupancy
AACGAGGG	0.0775 normalized occupancy
GACGTTAC	0.0746 normalized occupancy
ACGTGAAG	0.1 normalized occupancy
ATCCATGC	0.0942 normalized occupancy
CACTTCAG	0.0728 normalized occupancy
CACGTTAA	0.0921 normalized occupancy
AACAACCA	0.0769 normalized occupancy
GATGAGGC	0.0786 normalized occupancy

Sequence	binding signal
ATACGTTC	0.0794 normalized occupancy
AATGCACA	0.0785 normalized occupancy
AAATTGCC	0.0721 normalized occupancy
AGAATGGA	0.0768 normalized occupancy
ACGCATGC	0.124 normalized occupancy
TGCATGCA	0.1 normalized occupancy
CTATGCTA	0.0768 normalized occupancy
ACACATGG	0.159 normalized occupancy
AGTCTCGA	0.0741 normalized occupancy
GCATGTCC	0.0929 normalized occupancy
CATGCGTC	0.113 normalized occupancy
AGGCACCT	0.078 normalized occupancy
CATCCCTC	0.0774 normalized occupancy
ACAGCGAG	0.0728 normalized occupancy
AAATGGTA	0.0806 normalized occupancy
CACCTGGC	0.103 normalized occupancy
GTATGCCA	0.0806 normalized occupancy
ATGCCACG	0.101 normalized occupancy
TCACGAGA	0.0875 normalized occupancy
ACATGGCG	0.098 normalized occupancy
